Screening data: PubChem, National Center for Advancing Translational Sciences (NCATS)
Most compounds without a hit are left out; they make up all but 9.2% or so of the library.
SMN2 splice enh = enhancers of SMN2 splice variant expression; HEK293 SMN2-luciferase splicing reporter, luminescence, 30-36 h; Potency, µM (top dose mostly 46.1 µM), actives largely listed as activators; 210,000 tested, 2.8% active; further: nearly all actives have a fitted effect of over 55% in size
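qHTS luciferase splicing reporter: luminescence rises when SMN2 exon 7 is included in transfected HEK293 cells. Compound exposure lasted 30-36 h at 37C, with 4.5 mM final sodium butyrate as control, followed by a ONE-Glo read.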
NPC1 promoter act = NPC1 promoter activation; Huh7 NPC1 promoter luciferase reporter, 24 h; AID 485313; 320,000 tested, 2.4% active; Potency, µM (series often up to 9.22 µM), hits mostly activators; further: nearly all actives have a fitted effect of over 60% in size
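Huh7 cells stably carrying NPC1 promoter–luciferase, plated in Opti-MEM with 10% FBS for 2 h, were exposed to compound in DMSO for 24 h at 37 °C; luciferase reagent was added for 10 min and luminescence read.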
ELG1 DNA repair = ELG1-dependent DNA repair inhibition | AID 504467 | 330,000 tested, 2.3% active | Potency, µM (highest dose often 46.1 µM), hits mostly inhibitors | HEK293T ELG1-luciferase reporter, luminescence, 16 h; DNA damage induced by 5-fluorouridine; further: nearly all actives have a fitted effect of over 55% in size
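Reporter activity after DNA damage by 5-fluorouridine is monitored. Compound-treated cells incubate 16 hr at 37 °C, then ONE-Glo is added for 30 min before luminescence reading.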
Rab9 prom act = activates the Rab9 promoter; Huh7 Rab9 promoter-luciferase reporter, luminescence, 24 h; Potency, µM (series often up to 9.22 µM), most hits filed as activators; 320,000 tested, 2.8% active; AID 485297; further: nearly all actives have a fitted effect of over 60% in size
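Huh7 reporter line, Rab9 promoter upstream of luciferase. Compound exposure 24 h at 37 °C in reduced-serum medium with 10% FBS. Read-out: luminescence.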
FLuc counter = firefly luciferase modulation, counter-screen for miR-21 project. Potency, µM (series often up to 57.5 µM), actives largely listed as inhibitors. P08659. purified FLuc, Km substrates, luminescence inhibition. 360,000 tested, 6.9% active; further: nearly all actives have a fitted effect of over 55% in size
Target sequence (P08659 whole entry, looked up): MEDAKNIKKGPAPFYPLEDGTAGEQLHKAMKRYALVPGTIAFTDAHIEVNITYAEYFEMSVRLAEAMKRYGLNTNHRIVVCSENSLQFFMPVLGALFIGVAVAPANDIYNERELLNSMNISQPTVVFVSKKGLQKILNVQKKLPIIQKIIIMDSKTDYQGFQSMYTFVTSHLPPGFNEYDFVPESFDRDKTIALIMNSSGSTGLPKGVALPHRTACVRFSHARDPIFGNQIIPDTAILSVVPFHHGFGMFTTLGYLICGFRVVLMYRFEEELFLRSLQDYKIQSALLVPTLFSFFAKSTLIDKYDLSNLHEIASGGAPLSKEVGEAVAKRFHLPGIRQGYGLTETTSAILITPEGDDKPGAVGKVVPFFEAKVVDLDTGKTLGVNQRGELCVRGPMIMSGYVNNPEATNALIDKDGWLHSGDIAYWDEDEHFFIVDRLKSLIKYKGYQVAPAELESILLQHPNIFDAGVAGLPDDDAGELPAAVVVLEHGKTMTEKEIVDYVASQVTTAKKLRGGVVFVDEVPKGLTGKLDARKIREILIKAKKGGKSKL
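Biochemical qHTS of compounds, final roughly 60 µM downward over six points, against 10 nM purified firefly luciferase using Km concentrations of substrates (10 uM D-luciferin, 10 uM ATP) in Tris acetate pH 7.5 buffer; luminescence output.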
ELG1 genotoxic = induces genotoxicity in HEK293T cells with luciferase-tagged ELG1; HEK293T ELG1-luciferase reporter, luminescence, 16 h; Potency, µM (series often up to 46 µM), usual class: activators; 330,000 tested, 1.3% active; AID 504466; further: nearly all actives have a fitted effect of over 60% in size
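ELG1-luciferase HEK293T cells, 2,000/well; compound pinned in; 16 hr, 37 °C, 5% CO2; ONE-Glo, 30 min RT; luminescence on CCD imager.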
Hits are given with their value; [ ] = another dose, or the depositor's remark. The call rests on the fitted dose curve; in most records, active means well fitted curve in the direction sought with a large enough effect; inconclusive means small, poorly fitted or top-dose-only effect, or another doubt; inactive means no such curve, though single readings can be large; an effect the other way counts as inactive or inconclusive.

COc1ccc(-c2csc3ncnc(NCCCO)c23)cc1 was read as NPC1 promoter act inactive, ELG1 DNA repair 4.6µM, Rab9 prom act inactive, FLuc counter inactive and ELG1 genotoxic inactive.
Screening Nc1nc(SCC(=O)Nc2ccccc2)[nH]c(=O)c1-c1ccccc1 returned SMN2 splice enh inactive, NPC1 promoter act inactive, ELG1 DNA repair inactive, Rab9 prom act inactive, FLuc counter inactive and ELG1 genotoxic inactive.
Screening COc1ccc(/C=N/Nc2ncnc3sc(C)c(C)c23)cc1 returned SMN2 splice enh inactive, NPC1 promoter act inactive, ELG1 DNA repair inactive, Rab9 prom act inactive, FLuc counter 19µM and ELG1 genotoxic inactive.
For COc1cc(OC)cc(-c2nc3cc(C)ccc3o2)c1 the results were SMN2 splice enh 7.1µM, NPC1 promoter act inactive, ELG1 DNA repair inconclusive, Rab9 prom act inactive, FLuc counter 11µM and ELG1 genotoxic 16µM.
For Cc1cc(O)c(-c2cc(C(=O)Nc3cccnc3)[nH]n2)cc1C the results were NPC1 promoter act 0.25µM, ELG1 DNA repair inconclusive, Rab9 prom act 1µM, FLuc counter 1.9µM and ELG1 genotoxic 3.7µM.
`Cc1cc(Nc2ccc(Cl)cc2)n2ncnc2n1` gave NPC1 promoter act inactive, ELG1 DNA repair inactive, Rab9 prom act inactive, FLuc counter inactive and ELG1 genotoxic inactive.
For CCOC(=O)c1c(N)sc2c1CCC(CC)C2 (stereo not drawn) the results were SMN2 splice enh inactive, NPC1 promoter act inactive, ELG1 DNA repair inactive, Rab9 prom act inactive, FLuc counter inconclusive and ELG1 genotoxic inactive.
Screening C=C1CSc2nc(=O)c3c4c(sc3n21)CCC4 returned SMN2 splice enh inactive, NPC1 promoter act inactive, ELG1 DNA repair 21µM, Rab9 prom act inactive, FLuc counter inactive and ELG1 genotoxic inactive.
Screening CN(C)C(=O)N1CCN(c2nc(-c3ccccc3)cs2)CC1 returned NPC1 promoter act 2.2µM, ELG1 DNA repair inconclusive, Rab9 prom act 1.1µM, FLuc counter 3µM and ELG1 genotoxic inconclusive.
Screening Cc1cc(OC(C)C(=O)N(Cc2ccco2)Cc2ccccc2F)cc(C)c1Cl (stereo not drawn) returned SMN2 splice enh inactive and FLuc counter inactive.
For COc1ccc(/C=N/Nc2nonc2N)cc1 the results were SMN2 splice enh inactive, NPC1 promoter act inactive, ELG1 DNA repair inconclusive, Rab9 prom act inactive, FLuc counter inconclusive and ELG1 genotoxic inactive.
`Cc1c(NC(=S)N/N=C/c2ccc(O)cc2)c(=O)n(-c2ccccc2)n1C` gave SMN2 splice enh inactive, NPC1 promoter act inactive, ELG1 DNA repair inactive, Rab9 prom act inactive, FLuc counter inactive and ELG1 genotoxic inactive.
Screening CCn1nccc1C(=O)Nc1ccc(C(=O)OC(C)C)cc1 returned NPC1 promoter act inconclusive, ELG1 DNA repair inactive, Rab9 prom act inconclusive, FLuc counter 19µM and ELG1 genotoxic inactive.
`CC(C)(C)c1ccc(C(=O)Nc2ccccc2Cl)cc1` gave NPC1 promoter act 0.794µM, ELG1 DNA repair inconclusive, Rab9 prom act 0.708µM, FLuc counter 1.9µM and ELG1 genotoxic inactive.
`Cc1cc(N/N=C/c2ccccc2Cl)nc(NCc2ccccc2)n1` gave SMN2 splice enh inactive, NPC1 promoter act inactive, ELG1 DNA repair inconclusive, Rab9 prom act inactive, FLuc counter 7.6µM and ELG1 genotoxic inactive.
`O=C(NC(=S)Nc1ccccc1C(=O)O)c1ccc2ccccc2c1` gave NPC1 promoter act inactive, ELG1 DNA repair inactive, Rab9 prom act inactive, FLuc counter inconclusive and ELG1 genotoxic inactive.
For NS(=O)(=O)c1ccc(CCNC(=O)CNCCc2ccc(C(F)(F)F)cc2)cc1 the results were NPC1 promoter act inactive, ELG1 DNA repair 20.6µM, Rab9 prom act inactive, FLuc counter inactive and ELG1 genotoxic inactive.
For CCN(CC)CCCCn1c(-c2ccccc2)nc2c(NCCOC)nc(C)nc21 the results were SMN2 splice enh inactive.
For O=C(c1ccc(OC(F)(F)F)cc1)c1ncc[nH]1 the results were NPC1 promoter act inconclusive, ELG1 DNA repair inconclusive, Rab9 prom act 3.55µM, FLuc counter inconclusive and ELG1 genotoxic inconclusive.
Screening Cc1ccccc1Cn1ccc(NC(=O)c2cc3nc(-c4ccco4)cc(C(F)(F)F)n3n2)n1 returned SMN2 splice enh inactive, NPC1 promoter act inactive, ELG1 DNA repair inactive, Rab9 prom act inactive, FLuc counter inactive and ELG1 genotoxic inactive.
Screening O=C(O)c1cccc(NC(=S)NC(=O)c2ccc3ccccc3c2)c1 returned NPC1 promoter act inconclusive, ELG1 DNA repair inconclusive, Rab9 prom act inconclusive, FLuc counter 1.3µM and ELG1 genotoxic inconclusive.
Screening COc1ccccc1NC(=O)CSc1nnc(NC(=O)c2ccco2)s1 returned NPC1 promoter act inactive, ELG1 DNA repair inactive, Rab9 prom act inactive, FLuc counter 15µM and ELG1 genotoxic inactive.
O=S1(=O)N=C(Nc2ccc(O)cc2)c2ccccc21 was read as SMN2 splice enh inactive, NPC1 promoter act inactive, ELG1 DNA repair inactive, Rab9 prom act inactive, FLuc counter inactive and ELG1 genotoxic inactive.
Cc1cc(C(=O)N/N=C/c2cccc([N+](=O)[O-])c2)c2ccccc2n1 was read as SMN2 splice enh inactive, NPC1 promoter act inactive, ELG1 DNA repair inactive, Rab9 prom act inactive, FLuc counter inactive and ELG1 genotoxic inactive.
O=C(CCCC1=NS(=O)(=O)c2ccccc2N1)N1CCN(c2ccc([N+](=O)[O-])cc2)CC1 was read as NPC1 promoter act inactive, ELG1 DNA repair inactive, Rab9 prom act inactive, FLuc counter inactive and ELG1 genotoxic inactive.
`CSc1nnc(NC(=O)c2ccc(C)c(S(=O)(=O)N3CCOCC3)c2)s1` gave SMN2 splice enh 11.2µM, NPC1 promoter act inactive, ELG1 DNA repair inconclusive, Rab9 prom act inactive, FLuc counter inconclusive and ELG1 genotoxic inconclusive.
For O=C1OCCC1Sc1nnc(-c2ccco2)o1 (stereo not drawn) the results were SMN2 splice enh inactive, NPC1 promoter act inactive, ELG1 DNA repair inactive, Rab9 prom act inactive, FLuc counter inactive and ELG1 genotoxic inactive.
For COc1ccc(OC)c(N(/C(N)=N/c2nc(C)cc(C)n2)S(=O)(=O)c2ccc(NC(C)=O)cc2)c1 the results were NPC1 promoter act inactive, ELG1 DNA repair inactive, Rab9 prom act inactive, FLuc counter inactive and ELG1 genotoxic inactive.
Screening COc1ccccc1NC(=O)c1ccc2c(=O)n3c(nc2c1)CCC3 returned NPC1 promoter act inactive, ELG1 DNA repair inconclusive, Rab9 prom act inactive, FLuc counter inactive and ELG1 genotoxic inactive.
